In the library only some 11% were active in any assay of this set; here they are far more common.
NPSR antag – qHTS Assay for Antagonists of the Neuropeptide S Receptor: cAMP Signal Transduction; Q6W5P4; CHO-NPSR cells, cAMP TR-FRET, antagonist mode; Potency, µM (top dose mostly 38.3 µM), without a hit: top-dose activity change, negative = inhibition, hits mostly inhibitors; 220,000 tested, 1% active; AID 1461, 2008; active means well fitted curve in the direction sought with a large enough effect; inconclusive means small, poorly fitted or top-dose-only effect, or another doubt; inactive means no such curve, though single readings can be large; an effect the other way counts as inactive or inconclusive; further: potency means the concentration at half of the fitted maximal effect; nearly all actives have a fitted effect of over 50% in size
Target sequence (Q6W5P4 whole entry, looked up): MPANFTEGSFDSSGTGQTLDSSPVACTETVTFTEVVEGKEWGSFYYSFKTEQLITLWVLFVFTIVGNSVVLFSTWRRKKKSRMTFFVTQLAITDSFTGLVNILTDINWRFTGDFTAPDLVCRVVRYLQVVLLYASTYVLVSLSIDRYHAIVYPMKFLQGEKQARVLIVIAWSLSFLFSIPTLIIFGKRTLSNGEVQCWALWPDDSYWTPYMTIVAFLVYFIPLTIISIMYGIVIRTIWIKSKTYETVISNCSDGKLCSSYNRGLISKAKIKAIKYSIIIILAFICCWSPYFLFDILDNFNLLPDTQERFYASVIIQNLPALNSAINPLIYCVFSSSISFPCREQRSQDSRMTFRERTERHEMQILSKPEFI
IMPase inh – qHTS Assay for Identifying the Cell-Membrane Permeable IMPase Inhibitors; Inositol monophosphatase 1 (Rattus norvegicus), P97697; CHO-M1 cells, IP1 accumulation, HTRF TR-FRET ratio; inhibition (IP1 accumulation), % at 46.1 µM; 120,000 tested, under 10 active; AID 901, 2007; active means well fitted curve in the direction sought with a large enough effect in the signal ratio, not every such curve was filed as active; inconclusive means small, poorly fitted or top-dose-only effect, or a change in a side signal; inactive means no such curve, though single readings can be large or run the other way; the % refers to the signal ratio;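 further: cells stimulated with carbachol in lithium chloride buffer; plate controls were DMSO basal wells for no effect and reference inhibitor wells for full effect; higher means more IMPase inhibition seen as more IP1 and lower FRET ratio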
Target sequence (P97697 whole entry, looked up): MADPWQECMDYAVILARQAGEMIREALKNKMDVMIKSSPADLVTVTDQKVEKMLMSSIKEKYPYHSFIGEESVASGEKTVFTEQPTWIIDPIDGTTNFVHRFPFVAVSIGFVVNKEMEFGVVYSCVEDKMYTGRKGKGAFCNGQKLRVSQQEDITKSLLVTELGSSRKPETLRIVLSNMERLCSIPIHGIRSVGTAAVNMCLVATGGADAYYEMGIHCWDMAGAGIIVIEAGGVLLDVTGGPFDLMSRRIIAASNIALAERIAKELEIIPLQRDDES
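CHO-M1, 2000 cells/well, cultured 16–30 h; cpd up to 46 uM; carbachol (50 uM solution, stimulation buffer w/ 50 mM LiCl, pH 7.4), 30 min 37C; IP-One TR-FRET, 10 min RT; Ex 320/Em 665, 620; Hill-fit AC50.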
ALDH1A1 inh – qHTS Assay for Inhibitors of Aldehyde Dehydrogenase 1 (ALDH1A1); Potency, µM (titrated, usually from 75.3 µM), inactives show at the top dose activity, negative = inhibition, usual class: inhibitors; Purified ALDH1A1, NADH fluorescence, propionaldehyde substrate; Aldehyde dehydrogenase 1A1 (Homo sapiens), P00352; 220,000 tested, 7.3% active;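 further: potency means the concentration at half of the fitted maximal effect; plate controls were no enzyme wells and a reference inhibitor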
PNC inhibitor – High Content Assay for Compounds that inhibit the Assembly of the Perinucleolar Compartment. activity change (PNC), negative = inhibition, % at 10 µM. 140,000 tested, 3.1% active. PC3M PTB-GFP, PNC prevalence imaging, 16 h; hits give low values;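 active means readout at or below -70, meaning at least 70% loss of cells showing the perinucleolar compartment, a nuclear body marking cancer cells; inconclusive means readout between -30 and a set limit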;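 further: plate controls were DMSO wells for no effect and camptothecin positive control wells for full effect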
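PC3M cells stably expressing PTB-GFP, 750–1000 cells/well, treated 16 h at 37 °C with compound (23 nl of library stock), in duplicate. After paraformaldehyde fixation and Hoechst stain, imaged at 20x; PNC prevalence scored by image analysis.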
HPGD block – qHTS Assay for Inhibitors of HPGD (15-Hydroxyprostaglandin Dehydrogenase); 15-hydroxyprostaglandin dehydrogenase [NAD(+)] (Homo sapiens), P15428; purified HPGD, NADH fluorescence kinetic, PGE2 substrate; Potency, µM, without a hit: at the highest dose activity change, negative = inhibition, usual class: inhibitors; 150,000 tested, 4.3% active; further: potency means the concentration at half of the fitted maximal effect
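NADH formation kinetics: reaction with 30 uM PGE2 and 1 mM NAD+ (final), 20 nM enzyme, Tris-HCl pH 8 with Tween 20, after 15 min compound preincubation at room temperature. Fluorescence change, last versus first of five reads.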
IMPase Li inh – qHTS Assay for Identifying the Cell-Membrane Permeable IMPase Inhibitors: Potentiation with Lithium; AID 1457, 2008; Potency, µM (series often up to 59.4 µM), inactives show at the highest dose activity, negative = IMPase inhibition, actives largely listed as inhibitors; CHO-M1 cells, IP1 TR-FRET (IP-One), carbachol + lithium; 210,000 tested, 0.35% active; active means well fitted curve in the direction sought with a large enough effect; inconclusive means small, poorly fitted or top-dose-only effect, or another doubt; inactive means no such curve, though single readings can be large; an effect the other way counts as inactive or inconclusive;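 further: IP1 builds up when IMPase is blocked and the TR-FRET signal falls; potency means the concentration at half of the fitted maximal effect; plate controls were basal vehicle for no effect and high inhibitor control for full effect; nearly all actives have a fitted effect of over 50% in size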
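CHO-M1, 2000 cells/well, 16–30 h culture; cpd + low Li+, 30 min 37C; lysis with d2-IP1/Eu-anti-IP1 Ab, 10 min RT; TR-FRET 665/620 ratio and 620 channel; AC50 via Hill.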
The depositor's hits bear a star; [ ] = dose if it differs, or a comment. Unless noted, the call rests on the fitted dose curve; in most records, active means well fitted inhibition curve with a large enough effect (not every such curve was filed as active); inconclusive means small, poorly fitted or top-dose-only effect, or another doubt; inactive means no such curve, though single readings can be large or run the other way. Unless noted, on the % scale 0 is the no-effect control and ±100 the full control effect.

What do the screens show for `O=C(COC(=O)C1CC1)c1c[nH]c2ccccc12`?
NPSR antag: -10.2%[46.1 µM]; IMPase inh: 2.7; ALDH1A1 inh: -13.7%; PNC inhibitor: -80.2*; HPGD block: -7.4%; IMPase Li inh: 11.6%[38.3 µM]

How did CC(=O)Nc1ccc(S(=O)(=O)Oc2ccc(C(=S)N3CCCCC3)cc2)cc1 do in these assays?
NPSR antag: -6.8%; ALDH1A1 inh: 14.1µM*; PNC inhibitor: inconclusive; HPGD block: 15.8µM*; IMPase Li inh: 12.8%

Results for O=C(N/N=C/c1ccc(O)cc1)c1cccc(N/N=C/c2ccc(O)cc2)c1 ?
NPSR antag: 20.6%; ALDH1A1 inh: 22.4µM*

Results for COc1ccc(-c2nc(=S)[nH][nH]2)cc1OC ?
NPSR antag: 5.5%; ALDH1A1 inh: inconclusive; IMPase Li inh: 0.7%

Results for CCS(=O)(=O)N1CCC(C(=O)NCc2cccnc2)CC1 ?
NPSR antag: -4.8%[46.1 µM]; IMPase inh: 2.3; ALDH1A1 inh: 20.1%; PNC inhibitor: -3.6; HPGD block: 2.4%; IMPase Li inh: -8.3%[38.3 µM]

What do the screens show for `COC(=O)c1c(NC(=O)/C=C/c2ccc(OC)c(OC)c2)sc2c1CCC2`?
IMPase inh: -1.5

What do the screens show for `COc1ccccc1CNCCCCCCNCCCCCCCCNCCCCCCNCc1ccccc1OC`?
NPSR antag: 12.6µM*; IMPase inh: 19.2; ALDH1A1 inh: 5.2%; HPGD block: 7.4%; IMPase Li inh: 11.4%

What do the screens show for `CCOC(=O)CSc1nnc(CNC(=O)c2cccs2)n1-c1cccc(C)c1`?
NPSR antag: -12.1%[46.1 µM]; IMPase inh: -12.1; ALDH1A1 inh: 16.6%; PNC inhibitor: 12.5; HPGD block: -4.0%; IMPase Li inh: -7.3%[38.3 µM]

How did Cc1cccc(NC2=NCC(=O)N2Cc2ccccc2)c1 do in these assays?
NPSR antag: -5.4%[46.1 µM]; IMPase inh: -4.3; ALDH1A1 inh: 25.1µM*; PNC inhibitor: 38.6; HPGD block: -10.4%; IMPase Li inh: 12.1%[38.3 µM]

How did C/C(=C/c1oc2ccc(O)cc2c1[N+](=O)[O-])N(C)C do in these assays?
NPSR antag: inconclusive; IMPase inh: 10.3; ALDH1A1 inh: -14.8%; PNC inhibitor: inconclusive; HPGD block: -11.8%; IMPase Li inh: 39.9%[38.3 µM]

What do the screens show for `COc1cc(C=O)ccc1OCC(=O)N1CCOCC1`?
NPSR antag: -0.1%[46.1 µM]; IMPase inh: -7.7; ALDH1A1 inh: inconclusive; PNC inhibitor: -27.2; HPGD block: -3.0%; IMPase Li inh: -7.6%[38.3 µM]

How did FC(F)(F)c1cccnc1Oc1ccc(C2=NCCS2)cc1 do in these assays?
NPSR antag: 4.4%; ALDH1A1 inh: inconclusive

What do the screens show for `O=C(CCCC(=O)N1CCCc2ccccc21)N1CCCc2ccccc21`?
NPSR antag: 0.5%[46.1 µM]; IMPase inh: 4.8; ALDH1A1 inh: -14.7%; PNC inhibitor: 33.8; HPGD block: -4.3%; IMPase Li inh: 15.0%[38.3 µM]

How did COc1cc2[nH]c(=S)n(CCN3CCOCC3)c(=O)c2cc1OC do in these assays?
NPSR antag: -11.7%[46.1 µM]; IMPase inh: -11.3; ALDH1A1 inh: -15.1%; PNC inhibitor: -1.8; HPGD block: -21.0%; IMPase Li inh: 28.3%[38.3 µM]

Results for CCOC(=O)c1c(/N=C/c2cccc([N+](=O)[O-])c2O)sc(C)c1C ?
NPSR antag: -11.0%; ALDH1A1 inh: 12.6µM*; PNC inhibitor: -1.8; HPGD block: inconclusive; IMPase Li inh: 15.4%

What do the screens show for `CC(C)CN1C(=O)/C(=C/c2ccco2)NC1=S`?
NPSR antag: -29.8%; ALDH1A1 inh: 3.98µM*; PNC inhibitor: inconclusive; HPGD block: inconclusive; IMPase Li inh: 0.1%

Results for COc1cccc(-n2c(C)c3c(OC)cccc(=O)c3c2C)c1 ?
NPSR antag: -34.1%; ALDH1A1 inh: inconclusive; IMPase Li inh: 20.2%

What do the screens show for `CC(C)C(NS(=O)(=O)c1cccs1)C(=O)N(C)Cc1ccccc1` (configuration not stated)?
NPSR antag: -1.1%[46.1 µM]; IMPase inh: inconclusive; ALDH1A1 inh: inconclusive; PNC inhibitor: inconclusive; HPGD block: 1.2%; IMPase Li inh: 15.2%[38.3 µM]

What do the screens show for `O=C(O)Cc1sc(Nc2ccc(Cl)cc2)nc1-c1cccs1`?
NPSR antag: -27.0%; ALDH1A1 inh: 1µM*; IMPase Li inh: 8.8%

How did CCCCSc1nc(C)[nH]c1[N+](=O)[O-] do in these assays?
NPSR antag: -1.4%[46.1 µM]; IMPase inh: 5.8; ALDH1A1 inh: 1.2%; PNC inhibitor: 40.6; HPGD block: 0.7%; IMPase Li inh: 25.6%[38.3 µM]

What do the screens show for `O=C(NCc1ccco1)c1cccs1`?
NPSR antag: -24.1%[7.67 µM]; IMPase inh: 7.0; ALDH1A1 inh: inconclusive; PNC inhibitor: -3.4; HPGD block: 25.1µM*; IMPase Li inh: -6.8%[38.3 µM]

Results for O=C(c1oc2ccccc2c1CSCc1ccccc1)N1CCN(c2ncccn2)CC1 ?
NPSR antag: inconclusive; IMPase inh: 7.9; ALDH1A1 inh: 12.6µM*; PNC inhibitor: -10.5; HPGD block: -10.4%; IMPase Li inh: 24.6%[38.3 µM]

How did CCN(CC(=O)Nc1ccccc1Br)C1CCCCC1 do in these assays?
NPSR antag: inconclusive; ALDH1A1 inh: inconclusive; IMPase Li inh: -1.5%

How did CCCOc1cccc(-c2cc(-c3n[nH]c(=S)n3CC)c3ccccc3n2)c1 do in these assays?
NPSR antag: inconclusive; IMPase inh: -2.2; ALDH1A1 inh: -10.7%; PNC inhibitor: -18.2; HPGD block: -23.4%; IMPase Li inh: 9.2%[38.3 µM]

Results for Cc1cc2oc(=O)cc(-c3ccccc3)c2c(C)c1-c1ccc(C#N)cc1 ?
ALDH1A1 inh: 12.6µM*; HPGD block: -21.5%; IMPase Li inh: 19.4%

Results for Cc1c(C(=O)N2CCOCC2)[nH]c2c1C(=O)CC(c1ccccc1Cl)C2 (configuration not stated) ?
NPSR antag: 4.5%[46.1 µM]; IMPase inh: 7.4; ALDH1A1 inh: inconclusive; PNC inhibitor: -84.4*; HPGD block: -17.1%; IMPase Li inh: 29.2%[38.3 µM]

What do the screens show for `Cc1ccccc1NC(=O)Cn1c([N+](=O)[O-])cnc1C`?
NPSR antag: 9.3%; ALDH1A1 inh: -0.9%; PNC inhibitor: 20.1; HPGD block: -4.7%; IMPase Li inh: -0.7%

Results for Cc1ccc(S(=O)(=O)N2CCCN(S(=O)(=O)c3ccc(C)cc3)CC2)cc1 ?
NPSR antag: -24.3%[46.1 µM]; IMPase inh: 5.9; ALDH1A1 inh: inconclusive; PNC inhibitor: -19.5; HPGD block: -10.2%; IMPase Li inh: 51.8%[38.3 µM]

High-throughput results: PubChem, National Center for Advancing Translational Sciences (NCATS)
